Hit rate of the full screen: of about 300,000 compounds, about 990 (0.33%) were called active. For the sample, actives were picked, then their nearest neighbours and some compounds at random. A number with no mark means an inactive call.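 How the source made its calls: active means inhibition above the screen mean inhibition plus 3 SD, computed separately per campaign (cut at about 18% in these data); inactive means the rest.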
What follows are molecules tested on Fam108B (ABHD17B) serine hydrolase [Mus musculus] (assay: inhibition of Fam108B (ABHD17B) hydrolase – biochemical, fluorescence polarization, counter-screen for RBBP9 inhibitor project, primary screen (AID 1947;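 further: inhibitors lower polarization as less probe binds the enzyme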)). Conditions: recombinant Fam108B, FP-Rh probe fluorescence polarization; at 9.51 µM; active compounds read high.
`O=c1[nH]c(SCc2ccccc2)nnc1-c1ccccc1` showed an inhibition of -0.14%.
For `c1ccc(CSc2nnc(-c3ccco3)c(-c3ccco3)n2)cc1`, the inhibition was 19.7% (active).
`O=C(CN(Cc1ccccc1)C(=O)CCC(=O)Nc1ccccn1)NCCc1ccccc1` showed an inhibition of 0.27%.
For `O=C(CCCN1C(=O)/C(=C/c2cccs2)SC1=S)Nc1ccc(O)cc1`, the inhibition was -3.39%.
`O=C1N[C@@H](Cc2ccccc2)C(=O)N2[C@@H]3N(S(=O)(=O)c4ccc(F)cc4)c4ccccc4[C@]3(Br)C[C@@H]12` showed an inhibition of 2.06%.
With `CC(=O)Nc1ccc(NC(=O)CSC2=NS(=O)(=O)c3ccccc3N2)cc1` the inhibition was 0.2%.
Molecule `COC(=O)c1cc(N2CCNCC2)nc2ccccc12` has an inhibition of 1.69%.
`O=C(CCn1c(SCC(=O)c2ccccc2)nc2ccccc2c1=O)NCc1ccc(F)cc1` was tested, and the inhibition was 27.5% (active).
`COc1ccc(C)cc1S(=O)(=O)NCCc1ccccc1` showed an inhibition of 1.15%.
For `CCC/C(C)=N\Nc1nc2c(c(=O)n(C)c(=O)n2C)n1C`, the inhibition was 0.84%.
With `Cc1nc2ccccc2nc1N/N=C/c1ccc(O)cc1O` the inhibition was 5.03%.
With `COCCNC(=O)Nc1ccc2nc(-c3ccco3)c(-c3ccco3)nc2c1` the inhibition was 63.8% (active).
Molecule `NS(=O)(=O)c1ccc(CCNC(=O)c2nc(CS(=O)(=O)c3ccc(Cl)cc3)no2)cc1` has an inhibition of 1.62%.
With `O=C(COC(=O)/C=C/c1cn(-c2ccccc2)nc1-c1cccnc1)Nc1ccc(Cl)cc1Cl` the inhibition was -13.2%.
With `Cc1cc(C)cc(C(=O)N(CCc2ccccc2)C2=CC3CCC(C2)N3C)c1` (centres undefined) the inhibition was -0.23%.
`COc1ccccc1CN1CCNC(=O)C1CC(=O)N(C)CC1CCOCC1` (centres undefined) showed an inhibition of 1.34%.
With `Cc1ccc(N/C(N)=N/c2nc(C(F)(F)F)cc(C(F)(F)F)n2)cc1` the inhibition was -3.46%.
Work on `Cc1ccccc1NC(=O)c1cc(S(=O)(=O)Nc2cccc(C(=O)O)c2)ccc1Cl` yielded an inhibition of -0.84%.
`COc1ccccc1-c1nnc(-c2ccc(F)cc2)o1` was tested, and the inhibition was -1.04%.
`Cc1ccc(-c2nc3c(cnn3-c3ccccc3)c(=O)o2)cc1` was tested, and the inhibition was 22.6% (active).
Molecule `CCC(C)[C@H]1COCCS(=O)(=O)N1Cc1ccc(C)cc1` (some centres undefined) has an inhibition of -0.44%.
Work on `O=[N+]([O-])c1ccc(F)cc1Oc1nc(-c2cccnc2)nc2ccccc12` yielded an inhibition of -4.4%.
`COc1ccc2nc(SCc3ccccc3)nc(C)c2c1` was tested, and the inhibition was -2.64%.
Molecule `CC1C(=O)C(C)C(c2ccc(O)cc2)NC1c1ccc(O)cc1` (centres undefined) has an inhibition of -5.96%.

Source: PubChem BioAssay AID1947 (The Scripps Research Institute Molecular Screening Center, 2009)
